Laboratory results reported in PubChem BioAssay (NCI).
This is part of a sample that, as a whole, favours compounds with a hit. Of some 79,000 tested, about 15% had one in any assay. Activity calls are given as the source filed them. Rule as the data show it: active = growth inhibition above about 70%; inactive = the rest.

test: NCI Yeast Anticancer Drug Screen. Data for the cln2 rad14 strain (AID 165);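 also: 0% = growth equal to vehicle treated cultures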; conditions: S. cerevisiae cln2 rad14 strain, at 50.0 µM (retest, dose inferred, filed as 5.0), stronger effect = higher value
Method in brief: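 cln2 rad14 yeast strain; compound exposure; growth inhibition read vs vehicle controls.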

SMILES | growth inhibition
O=C1c2ccccc2C(=O)c2sc(Nc3cc(Cl)ccc3Cl)nc21 | 97% (active)
OCC(c1ccccc1)c1ccccc1 | 9% (inactive)
CN(C)c1nc(=NCc2ccco2)ss1 | 32% (inactive)
C/C=C\C=N\NC(N)=S | -3% (inactive)
O=C(/C=N/O)c1c(-c2ccccc2)[nH]c(-c2ccccc2)c1-c1ccccc1 | 33% (inactive)
Cc1c2ccccc2c(CO)c2cc(F)c3ccccc3c12 | 98% (active)
O=C(O)Cc1cccc2c(=O)c3cccc([N+](=O)[O-])c3[nH]c12 | 79% (active)
Cc1ccc(SC2=C(N(C)C)C(=O)c3ccccc3C2=O)cc1 | 94% (active)
O=C1C(Cl)=C(Cl)C(=O)c2cc(Cl)c(Cl)cc21 | 97% (active)
CC1=C(C2CO2)C(=O)C(C)=C(C2CO2)C1=O (centres undefined) | 99% (active)
CCc1cc(CC)c(-c2ccco2)c(COC(=O)NC)c1 | 25% (inactive)
COC(=O)C(=O)N(c1cc(C)ccc1C)c1cc(C)ccc1C | 26% (inactive)
COC1=CC(=O)c2c(O)c3c(c(O)c2C1=O)C=C(C)OC3O (centres undefined) | 20% (inactive)
O=[N+]([O-])c1ccccc1NCCO | 4% (inactive)
CCCCCCCCCCCCCCCC[N+](C)(C)CC(=O)O | 94% (active)
S=C(SSSSC(=S)N1CCCCC1)N1CCCCC1 | 94% (active)
COC(O)C12OC3CO[Si](C(C)C)(C(C)C)O[Si](C(C)C)(C(C)C)OC3C1Oc1nc(=O)ccn12 (centres undefined) | 97% (active)
O=C(O)c1ccccc1C(c1ccccc1)c1ccccc1 | 84% (active)
OC(OC/C(I)=C(/I)COC(O)C(Cl)(Cl)Cl)C(Cl)(Cl)Cl (centres undefined) | 70% (active)
